Rows were chosen to be rich in hits. Some 4.1% of all compounds tested hit in one or more screens of this group.
MEKK2 mut-MEK5 = signal of MEK5 binding to mutant human MEKK2 PB1 domain. bead flow cytometry, Alexa488-MEK5 binding to MEKK2 mutant. percent response, % at 10 µM. AID 1530. 0.35% of 290,000 active; in the data active = percent response above about 24%, passing the limit was not always enough
MEKK3 PB1 HTS = MEKK3-MEK5 PB1 interaction, increase or decrease. bead-based flow cytometry, Alexa488-MEK5 binding to MEKK3; actives lie on both sides; 0 = blocked by unlabeled MEK5, 100 = vehicle. 1.4% of 290,000 active. binding response (% of control), % at 10 µM;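 active = binding response more than 3 SD above or below the average of its plate-row segment, actives on both sides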;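 also: Alexa488 bead fluorescence after subtracting the streptavidin-only scavenger bead signal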
Target sequence (Q99759 whole entry, looked up): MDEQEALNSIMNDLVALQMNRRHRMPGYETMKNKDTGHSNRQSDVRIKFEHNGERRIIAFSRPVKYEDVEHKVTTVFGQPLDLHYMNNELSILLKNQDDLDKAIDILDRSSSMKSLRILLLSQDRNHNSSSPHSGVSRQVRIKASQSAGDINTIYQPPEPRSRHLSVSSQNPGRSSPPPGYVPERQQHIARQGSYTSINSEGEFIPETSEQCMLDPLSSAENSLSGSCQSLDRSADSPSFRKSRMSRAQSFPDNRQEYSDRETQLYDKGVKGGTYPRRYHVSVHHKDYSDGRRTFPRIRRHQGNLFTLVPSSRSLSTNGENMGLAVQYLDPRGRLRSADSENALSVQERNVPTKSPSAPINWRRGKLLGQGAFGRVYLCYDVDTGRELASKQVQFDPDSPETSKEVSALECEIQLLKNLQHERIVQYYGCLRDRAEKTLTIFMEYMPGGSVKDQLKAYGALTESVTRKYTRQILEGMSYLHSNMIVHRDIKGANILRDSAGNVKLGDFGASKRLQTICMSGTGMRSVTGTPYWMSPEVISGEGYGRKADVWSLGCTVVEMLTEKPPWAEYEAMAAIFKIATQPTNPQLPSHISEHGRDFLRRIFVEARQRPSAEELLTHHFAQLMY
CHT inh = inhibits the human high affinity choline transporter. Q9GZV3. 0.86% of 310,000 active. CHT-expressing cells, membrane potential dye, choline response; stronger effect = lower value. B-score at 10 µM;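 active = B-score over 3 SD under the library average, and starting fluorescence ratio not unusually high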;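 also: choline stimulus applied at its EC90 after an EC20 pre-addition; B-score computed on integrated fluorescence ratio after choline addition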
MEKK2wt PB1 HTS = raises or lowers MEK5 binding to wildtype human MEKK2 PB1 domain; 1.1% of 290,000 active; bead flow cytometry, Alexa488-MEK5 binding to MEKK2 WT; actives lie on both sides; binding response (% of control), % at 10 µM; in the data active = binding response below about 67% or above about 130%
CHT PAM = allosteric activators of human choline transporter CHT; Q9GZV3; CHT-expressing cells, membrane potential dye, choline EC20; stronger effect = higher value; LV-AA mutant CHT in HEK293 cells; B-score at 10 µM; 0.49% of 310,000 active; AID 488977;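 active = initial fluorescence not abnormally high and integrated response B-score, plate-corrected, over 3 SD above library mean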
Mot1-301 SUMO = SUMOylation pathway inhibition by Mot1-301 growth rescue; growth rescue, % at 18.8 µM; 1% of 320,000 active; S. cerevisiae Mot1-301 growth rescue, ATP luminescence, 38.5C; percent above DMSO median, 100 means doubled; AID 2716;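 active = every valid replicate shows activation above 250% relative to neutral control wells; inactive = the rest, any valid replicate at or below 250%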;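 also: OY570 slx delta 5 strain wells were the positive control but not used for scaling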
CHT block conf = confirmation of human choline transporter CHT inhibitors. 70% of 2,400 active. CHT activity remaining % of control (stronger effect = lower value), % at 10 µM. shares compounds with CHT inh. CHT-expressing cells, choline membrane potential dye; LV-to-AA substituted CHT, HEK293 cells;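 active = choline transporter activity left, mean of duplicates at 10 µM, below buffer-only control mean minus 3 SD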;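 also: depolarization triggered by choline at its EC90 following an EC20 pre-addition; 0% = hemicholinium-3 full block and 100% = buffer-only control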
HEK293 CHT ctr = activity in parental HEK293 cells lacking CHT; AID 493222; shares compounds with CHT inh; membrane potential dye, choline response; active = decrease or increase beyond buffer ±3SD; membrane potential ratio readout (active if shifted either direction beyond buffer ±3SD; no single direction) at 10 µM; 4% of 2,400 active;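 also: parental cells lack the transporter so any hit is non-specific; ratio is peak minus trough fluorescence over baseline after EC90 choline challenge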
Active calls of the source: *; i = inactive; x = no result shown.

SMILES	MEKK2 mut-MEK5	MEKK3 PB1 HTS	CHT inh	MEKK2wt PB1 HTS	CHT PAM	Mot1-301 SUMO	CHT block conf	HEK293 CHT ctr
COCCCN(C(=S)Nc1cc(C)cc(C)c1)C(C)c1ccncc1 (configuration not stated)	0	101	i	106	i	14	x	x
CC(C)(C)C(=O)NC(=S)NNC(=O)C(c1ccccc1)c1ccccc1	-1	107	-6.6*	106	i	-22	36%*	i
O=C(NCCCN1CCOCC1)C1CC(=O)N(c2ccccc2)C1 (configuration not stated)	0	100	i	105	i	37	x	x
CC(C)CCNC(=O)c1nnc(Cc2ccc(Cl)cc2)o1	12	110	i	110	i	-6	x	x
Cc1onc(-c2ccccc2Cl)c1C(=O)N1CCOC12CCCCC2	-3	100	i	101	i	-4	x	x
Cc1ccc(F)cc1NC(=O)c1cnccn1	0	118	i	107	i	-22	x	x
Cc1ccc(C(C)C)c(OCCOCCN2CCNCC2)c1	x	x	-6.9*	x	i	x	22%*	i
Cc1oc(-c2ccccc2Cl)nc1CS(=O)(=O)CC(=O)N1CCOCC1	-1	103	i	103	i	-9	x	x
O=C(Nc1ccc(F)cc1F)c1ccc2nc(N3CCOCC3)sc2c1	-1	93	-11*	93	i	-17	i	i
COc1ccc(-c2nnn(CC(=O)N3CCN(c4ccccc4OC)CC3)n2)cc1OC	4	109	i	99	i	-22	x	x
NC(=O)C1(N2CCCCC2)CCN(C(=S)Nc2ccc(S(N)(=O)=O)cc2)CC1	-7	108	i	104	i	-13	x	x
C1=C2C[N+]3(CCCC3)CC2Cc2ccc3ccccc3c21 (configuration not stated)	-5	96	-7.6*	104	i	167	46%*	2.6*
O=C(Nc1cc([N+](=O)[O-])ccc1O)c1cccc([N+](=O)[O-])c1	9	111	-5.4*	116	i	16	10%*	i
CC1=C(C(=O)N2CCCC(CCC(=O)NCc3ccccc3F)C2)OCCO1 (configuration not stated)	-1	101	-6.1*	97	i	-1	i	i
CCCOc1ccc(C(=O)Nc2ccc3c(c2)OCO3)cc1	11	111	i	109	i	15	x	x
CN1C(=O)CC(N2CCN(c3ccccc3)CC2)C1=O (configuration not stated)	-1	92	i	100	i	6	x	x
COc1ccc(-c2ccc(-c3noc(-c4ccccc4OC)n3)c(OC)n2)cc1	7	103	-5*	100	i	5	i	i
CC(NC(=O)CCN1C(=O)c2ccccc2C1=O)c1ccc2c(c1)CCCC2 (configuration not stated)	-1	104	-5.4*	100	i	-4	i	i
CCCCC[n+]1ccn(-c2nc3ccccc3nc2[N-]S(=O)(=O)c2ccccc2)c1	-8	102	i	106	i	-3	x	x
CCN(C(=O)c1cc2c(=O)n3ccccc3nc2n1CCCOC)C1CCCCC1	-1	99	-5*	102	i	-10	45%*	i
COC(=O)c1ccc(CNC(=O)C2CCC(=O)N(CCCc3ccccc3)C2)cc1 (configuration not stated)	-8	97	i	94	i	45	x	x
CC(=O)NC1(C(F)(F)F)NC(=O)N(c2ccc(F)cc2)C1=O (configuration not stated)	0	104	i	105	i	-2	x	x
O=C(C1CCCN(c2ncnc3c2nc2n3CCCCC2)C1)N1CCN(c2ccccc2F)CC1 (configuration not stated)	-8	100	-8.9*	100	i	-12	-11%*	i
CCn1c(N2CCN(S(=O)(=O)c3ccc(OC)cc3)CC2)nc2ccccc21	3	106	-7.9*	108	i	37	71%*	i
C=CC[C@H]1CC(Cc2ccccc2)=C[C@H](CC=C)N1	-1	98	-8.6*	99	i	32	-13%*	-17*
SMILES	MEKK2 mut-MEK5	MEKK3 PB1 HTS	CHT inh	MEKK2wt PB1 HTS	CHT PAM	Mot1-301 SUMO	CHT block conf	HEK293 CHT ctr
CC(C)Sc1nc2ccc(Br)cc2[nH]1	-8	96	-5.5*	90	i	17	i	i
Cc1ccc(C#CC[N+]2(C)CCCCC2)cc1	-1	99	-6*	99	i	-5	43%*	i
CCOC(=O)C1CCN(C(=O)CSCc2nc(-c3ccc(OCC)cc3)oc2C)CC1	9	100	-7.6*	102	i	-17	69%*	i
CSc1ccc(S(=O)(=O)N2CCC(C(=O)N3CCc4ccccc4C3)CC2)cc1	0	103	-14*	100	i	-19	59%*	i
O=C(COC(=O)c1cc(S(=O)(=O)N2CCCC2)ccc1O)Nc1ccccc1Br	x	x	x	x	x	31	x	x
O=C(Cn1c(NCCO)nc2ccccc21)c1ccccc1	0	101	i	104	i	-10	x	x
COc1ccc(N2C(=O)CC(N(Cc3ccco3)C(=O)CCC(=O)O)C2=O)cc1 (configuration not stated)	-8	96	-6.4*	97	i	13	i	i
CC(C)CC(=O)Nc1nc(=S)ss1	15	99	-6.8*	101	i	-16	40%*	i
CN1CCN(C(=O)CCN2C(=O)S/C(=C/c3ccc(Cl)cc3)C2=O)CC1	-3	90	-6.5*	94	i	-22	50%*	i
CCC(=O)Nc1nc(C)c(-c2csc(Nc3ccc(S(=O)(=O)Nc4cc(C)on4)cc3)n2)s1	-1	94	x	91	x	x	x	x
CCc1nnc(NC(=O)c2nc(S(=O)(=O)Cc3ccc(C)cc3)ncc2Cl)s1	5	105	-8.3*	108	i	x	32%*	i
COc1ccc(S(=O)(=O)n2nc(OC(=O)c3cccs3)cc2NC(=O)c2cccs2)cc1	-2	103	i	96	i	28	x	x
Cc1cc(S(=O)(=O)N2CCCC(N(C)CCc3ccccn3)C2)c(C)cc1Cl (configuration not stated)	1	99	i	99	i	x	x	x
COC(=O)C1=C(C)N(Cc2ccccc2)C(=NCc2cccc(Cl)c2)N[C@H]1c1cccc(F)c1	x	x	x	x	x	14	x	x

Assay outcomes from PubChem BioAssay.
